SMILES strings stand for the structures. Records with an inconclusive call do not appear. The list shows a part of the results. Calls of active or inactive are those of the source. Unless noted, calls follow the shape of the dose curve; as a rule, active = well fitted curve in the direction sought with a large enough effect; inconclusive = small, poorly fitted or top-dose-only effect, or another doubt; inactive = no such curve, though single readings can be large; an effect the other way counts as inactive or inconclusive.

The target in experiment [1] is Cytochrome P450 2C9 (Homo sapiens) (UniProt P11712). Kind of experiment: qHTS Assay for Inhibitors and Substrates of Cytochrome P450 2C9 (AID 883). Also: potency is read from the fitted curve at half-maximal effect; nearly all actives have a fitted effect of over 60% in size. In outline: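 Signal: luciferase luminescence reporting luciferin produced by CYP2C9. Conditions: 10nM enzyme, Luciferin-H 100uM at KM, 25mM KPO4, 37C, 60 min NADPH-driven reaction. Reference: 57uM sulphaphenazole as 100% inhibition.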
Cytochrome P450 2C9 (Homo sapiens), sequence (P11712 whole entry, looked up): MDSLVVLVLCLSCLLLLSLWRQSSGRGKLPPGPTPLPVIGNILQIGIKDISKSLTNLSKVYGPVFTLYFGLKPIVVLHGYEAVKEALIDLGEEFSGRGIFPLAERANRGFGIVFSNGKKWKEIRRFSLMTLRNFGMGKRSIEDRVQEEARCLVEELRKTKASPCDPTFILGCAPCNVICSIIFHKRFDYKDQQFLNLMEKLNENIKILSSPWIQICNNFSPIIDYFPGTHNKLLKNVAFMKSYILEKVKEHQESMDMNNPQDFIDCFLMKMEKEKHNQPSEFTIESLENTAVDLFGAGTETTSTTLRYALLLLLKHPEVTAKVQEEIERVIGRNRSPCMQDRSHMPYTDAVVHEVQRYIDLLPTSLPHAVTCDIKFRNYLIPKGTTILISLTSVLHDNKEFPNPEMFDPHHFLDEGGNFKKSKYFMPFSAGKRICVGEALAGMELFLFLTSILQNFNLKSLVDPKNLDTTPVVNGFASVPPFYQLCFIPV
A general note: In qHTS, concentration-response curves come from the screen itself.

Experiment [2] in a line: qHTS Assay for Identifying Gametocytocidal Compounds (AID 743244). Also: potency is read from the fitted curve at half-maximal effect. The settings on record: P. falciparum 3D7 stage III-V gametocytes, alamarBlue, 72 h; max response: stronger effect = lower value. An outline of the steps:
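Late gametocytes (III–V), P. falciparum 3D7; 72 h drug, then 24 h alamarBlue; resazurin reduction read by fluorescence.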

Experiment [3] is described as follows: qHTS assay for small molecule activators of the nuclear factor-kappa B (NF-kB) signaling pathway (AID 651749; active = well fitted activation curve with a large enough effect in the signal ratio; the % refers to the signal ratio; also: potency is read from the fitted curve at half-maximal effect). The settings on record: NF-kB-bla ME-180 cells, beta-lactamase FRET ratio, 16 h; activation: stronger effect = higher value. An outline of the steps: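 In this qHTS format, compounds acting as activators increase NF-kB-driven beta-lactamase in ME-180 cells, measured as disrupted FRET after 16 hr exposure at 37C and 5% CO2.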

The target in experiment [4] is Cytochrome P450 3A4 (Homo sapiens) (UniProt P08684). The experiment in a line: qHTS Assay for Activators of Cytochrome P450 3A4 (AID 885). Also: nearly all actives have a fitted effect of over 65% in size. In outline:
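Luminescent readout of luciferin formed from 25 uM Luciferin-PPXE (KM level) by 20 nM CYP3A4 in 200 mM KPO4, with 60 min NADPH-driven reaction at room temperature after 10 min compound exposure. Ketoconazole (57 uM) defined 100% inhibition.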

Experiment [5] has as its target Nuclear receptor ROR-gamma (Homo sapiens) (UniProt P51449). The experiment in a line: qHTS assay for small molecule antagonists of the retinoid-related orphan receptor gamma (ROR-gamma) signaling pathway (AID 651802).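 Also: CHO cells with doxycycline-induced ROR-gamma expression; % is scaled to controls: 0 for no effect and ±100 for the full control effect; nearly all actives have a fitted effect of over 60% in size.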 An outline of the steps: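 Steps: cells dispensed; compound or DMSO transferred by pin tool; doxycycline added to induce the ROR response element-driven luciferase; plates held 16hr at 37C; ONE-Glo added and luminescence measured.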

Experiment [6] in a line: qHTS profiling for inhibitors of Plasmodium falciparum (3D7) proliferation (AID 743322).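 Also: infected erythrocytes exposed to compound for 72 h before lysis; 100% = DMSO vehicle wells and 0% = 0.29 µM artemisinin.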 The settings on record: P. falciparum 3D7 proliferation; at 28.7 µM (top of the series) unless noted. An outline of the steps:
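Parasite DNA was quantified by SYBR Green I fluorescence (ex 485, em 535 nm) after overnight lysis in saponin/Triton buffer at room temperature. Cultures at 0.3% parasitemia and 2.5% hematocrit were first exposed to compound for 72 h at 37 C; signals were normalised to artemisinin (0.29 uM) and vehicle wells.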

The nature of experiment [7]: qHTS profiling for inhibitors of Plasmodium falciparum (DD2) proliferation (AID 743323; call rule not given here). The settings on record: lower = more inhibition; at 28.7 µM (top of the series) unless noted. In outline: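 Parasite DNA quantified by SYBR Green fluorescence (ex 485, em 535 nm) after saponin/Triton lysis and overnight dark incubation. Cultures: 0.3% parasitemia, 2.5% hematocrit, 72 h, 37 C; data scaled between DMSO and 0.29 uM artemisinin.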

Experiment [8] in a line: qHTS profiling for inhibitors of Plasmodium falciparum (HB3) proliferation (AID 743324).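 Also: 100% = DMSO vehicle wells and 0% = artemisinin-treated control wells.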 The settings on record: Plasmodium falciparum HB3 blood-stage proliferation; at 28.7 µM (top of the series) unless noted. In outline:
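SYBR Green fluorescence (485 ex/535 em) of lysed cultures, incubated overnight at room temperature in the dark, quantifies parasite DNA. Infected erythrocytes at 0.3% parasitemia and 2.5% hematocrit were exposed 72 h; values normalized to DMSO and 0.29 uM artemisinin controls.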

Experiment [9] in a line: qHTS assay for small molecule agonists of the antioxidant response element (ARE) signaling pathway measured by Nrf2-dependant transcriptional activity (AID 720636; active = well fitted curve in the direction sought with a large enough effect in the repeat runs; an effect the other way counts as inactive or inconclusive; also: % of control where 0% means no effect). In outline:
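ARE-luc HepG2 cells carrying an Nrf2-responsive luciferase reporter, in medium with 1% dialyzed FBS, exposed to compound for 16 hr at 37 C, 5% CO2. Luminescence read 30 min after ONE-Glo addition.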

Experiment [10] can be described thus: qHTS assay for small molecule agonists of the antioxidant response element (ARE) signaling pathway measured by Nrf2-dependant transcriptional activity - cell viability counter screen (AID 720653; active = well fitted curve in the direction sought with a large enough effect in the repeat runs; an effect the other way counts as inactive or inconclusive; also: potency is read from the fitted curve at half-maximal effect). The settings on record: ARE-bla HepG2 viability, CellTiter-Glo ATP luminescence, 16 h; max response: stronger effect = lower value. In outline: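 ARE-bla HepG2 cells treated with compounds for 16 h at 37C; this counter screen measures viability as intracellular ATP by CellTiter-Glo luminescence after 30 min at room temperature.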

The target in experiment [11] is Tyrosine-protein kinase Yes (Homo sapiens) (UniProt P07947). Kind of experiment: qHTS for small molecule inhibitors of Yes1 kinase: Primary Screen (AID 686947). Also: potency is read from the fitted curve at half-maximal effect; nearly all actives have a fitted effect of over 60% in size. The settings on record: Yes1 kinase biochemical qHTS inhibition. An outline of the steps:
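ADP-Glo luminescence reports ADP formed by 4 nM Yes1 phosphorylating poly(E4Y) (0.3 mg/mL) with 0.1 mM ATP for 60 min at room temperature, following 20 min compound preincubation; normalised between DMSO wells with and without enzyme.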

Experiment [12] concerns the target Flap endonuclease 1 (Homo sapiens) (UniProt P39748). Kind of experiment: qHTS Assay for the Inhibitors of FEN1: Confirmatory Assay for Cherry-picked Compounds (AID 720498). Also: potency is read from the fitted curve at half-maximal effect; nearly all actives have a fitted effect of over 60% in size. The settings on record: FEN1 flap cleavage, TAMRA/BHQ2 fluorogenic DNA substrate. In outline:
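Human FEN1 (10 nM reagent) was preincubated with compounds for 15 min at room temperature, then 50 nM final double-flap DNA substrate (5'-TAMRA flap, BHQ-2 quencher strand) was added. Fluorescence (ex 525/em 598 nm) was read at 0 and 15 min.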

Experiment [13] deals with DNA polymerase eta (Homo sapiens) (UniProt Q9Y253). The experiment in a line: qHTS for Inhibitors of Polymerase Eta: Confirmatory Assay for Cherry-picked Compounds (AID 720502). Also: potency is read from the fitted curve at half-maximal effect. The settings on record: Pol eta primer extension, TAMRA/BHQ fluorescence, 10 min. In outline:
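Pol eta 10 nM; substrate 50 nM final (unlabeled primer, TAMRA reporter, BHQ-2 template); preincub. 15 min RT; reads t=0 and t=10 min at ex525/em598.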

DNA polymerase eta (Homo sapiens), sequence (Q9Y253 whole entry, looked up): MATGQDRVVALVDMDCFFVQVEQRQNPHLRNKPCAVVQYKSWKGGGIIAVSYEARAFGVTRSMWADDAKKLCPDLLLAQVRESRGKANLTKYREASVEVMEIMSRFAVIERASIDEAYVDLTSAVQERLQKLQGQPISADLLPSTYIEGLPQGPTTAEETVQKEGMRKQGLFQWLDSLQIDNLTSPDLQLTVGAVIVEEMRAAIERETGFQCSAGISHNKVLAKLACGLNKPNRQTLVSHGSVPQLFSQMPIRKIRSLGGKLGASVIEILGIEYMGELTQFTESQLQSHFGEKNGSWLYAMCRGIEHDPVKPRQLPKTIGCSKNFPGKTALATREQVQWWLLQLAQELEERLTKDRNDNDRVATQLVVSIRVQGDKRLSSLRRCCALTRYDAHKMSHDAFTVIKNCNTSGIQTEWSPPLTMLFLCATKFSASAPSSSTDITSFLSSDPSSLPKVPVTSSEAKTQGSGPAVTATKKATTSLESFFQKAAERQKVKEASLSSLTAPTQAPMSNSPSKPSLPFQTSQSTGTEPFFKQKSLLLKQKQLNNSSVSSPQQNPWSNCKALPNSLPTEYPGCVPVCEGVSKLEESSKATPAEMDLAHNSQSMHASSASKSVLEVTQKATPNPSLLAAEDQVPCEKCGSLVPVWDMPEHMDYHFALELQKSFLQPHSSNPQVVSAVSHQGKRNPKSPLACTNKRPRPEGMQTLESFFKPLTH
Tyrosine-protein kinase Yes (Homo sapiens), sequence (P07947 whole entry, looked up): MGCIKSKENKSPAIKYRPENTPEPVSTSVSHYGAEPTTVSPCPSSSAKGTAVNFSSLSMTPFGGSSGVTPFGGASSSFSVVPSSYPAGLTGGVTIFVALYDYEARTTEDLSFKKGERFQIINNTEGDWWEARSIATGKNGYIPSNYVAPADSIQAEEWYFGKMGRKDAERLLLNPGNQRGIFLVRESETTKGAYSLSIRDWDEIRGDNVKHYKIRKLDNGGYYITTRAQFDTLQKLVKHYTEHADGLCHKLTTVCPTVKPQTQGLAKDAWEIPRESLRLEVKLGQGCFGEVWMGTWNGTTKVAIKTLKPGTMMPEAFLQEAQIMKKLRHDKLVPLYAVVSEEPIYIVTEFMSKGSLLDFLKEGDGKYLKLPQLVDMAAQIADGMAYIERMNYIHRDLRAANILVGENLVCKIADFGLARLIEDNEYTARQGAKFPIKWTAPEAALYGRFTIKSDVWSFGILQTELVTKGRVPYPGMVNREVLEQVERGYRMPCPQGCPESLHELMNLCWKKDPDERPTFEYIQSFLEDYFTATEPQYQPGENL
Cytochrome P450 3A4 (Homo sapiens), sequence (P08684 whole entry, looked up): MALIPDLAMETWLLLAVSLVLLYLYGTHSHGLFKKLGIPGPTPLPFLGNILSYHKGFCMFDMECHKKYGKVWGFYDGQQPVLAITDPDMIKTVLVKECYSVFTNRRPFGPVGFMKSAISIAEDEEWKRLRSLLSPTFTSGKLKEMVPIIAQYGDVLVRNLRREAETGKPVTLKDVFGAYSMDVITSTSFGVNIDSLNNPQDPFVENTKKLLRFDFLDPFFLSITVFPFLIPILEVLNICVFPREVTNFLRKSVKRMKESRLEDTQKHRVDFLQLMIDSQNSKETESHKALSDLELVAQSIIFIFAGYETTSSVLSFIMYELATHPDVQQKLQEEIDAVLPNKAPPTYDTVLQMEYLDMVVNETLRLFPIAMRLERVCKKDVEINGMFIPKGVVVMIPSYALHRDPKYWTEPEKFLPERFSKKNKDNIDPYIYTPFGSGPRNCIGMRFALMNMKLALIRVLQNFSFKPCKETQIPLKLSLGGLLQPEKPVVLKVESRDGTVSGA
Nuclear receptor ROR-gamma (Homo sapiens), sequence (P51449 whole entry, looked up): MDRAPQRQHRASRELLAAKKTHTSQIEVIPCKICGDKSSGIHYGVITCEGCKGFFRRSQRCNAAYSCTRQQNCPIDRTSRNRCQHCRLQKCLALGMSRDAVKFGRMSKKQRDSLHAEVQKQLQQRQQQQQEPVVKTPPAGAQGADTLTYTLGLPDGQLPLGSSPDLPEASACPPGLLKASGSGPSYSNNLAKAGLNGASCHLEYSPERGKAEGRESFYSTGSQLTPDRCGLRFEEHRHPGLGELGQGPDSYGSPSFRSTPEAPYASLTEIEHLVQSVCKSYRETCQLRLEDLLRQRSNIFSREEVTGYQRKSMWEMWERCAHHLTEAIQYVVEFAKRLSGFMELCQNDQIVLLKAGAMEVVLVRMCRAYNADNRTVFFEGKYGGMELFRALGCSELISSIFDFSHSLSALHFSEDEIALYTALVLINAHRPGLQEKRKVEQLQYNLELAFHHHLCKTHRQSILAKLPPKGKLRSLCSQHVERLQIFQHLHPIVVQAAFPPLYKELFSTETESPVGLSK
Flap endonuclease 1 (Homo sapiens), sequence (P39748 whole entry, looked up): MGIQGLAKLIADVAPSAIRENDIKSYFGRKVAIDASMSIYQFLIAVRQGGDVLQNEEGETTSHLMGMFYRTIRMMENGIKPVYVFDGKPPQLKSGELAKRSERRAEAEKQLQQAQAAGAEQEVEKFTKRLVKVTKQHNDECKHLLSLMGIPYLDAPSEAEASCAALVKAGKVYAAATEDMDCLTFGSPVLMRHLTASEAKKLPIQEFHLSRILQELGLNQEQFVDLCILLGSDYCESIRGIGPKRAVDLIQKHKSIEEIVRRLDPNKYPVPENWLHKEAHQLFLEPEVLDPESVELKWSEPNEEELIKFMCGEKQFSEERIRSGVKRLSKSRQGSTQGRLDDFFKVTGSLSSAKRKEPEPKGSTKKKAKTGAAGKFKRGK

On to `CC(C)C[C@H](NC(=O)N1CCCCCC1)C(=O)N[C@H](Cc1cn(C)c2ccccc12)C(=O)N[C@H](Cc1ccccn1)C(=O)O`, for which, in [1], the Potency is 6.31 µM (active).
For `COC(=O)C[C@](O)(CCCC(C)(C)O)C(=O)O[C@@H]1C(OC)=CC23CCCN2CCc2cc4c(cc2[C@H]13)OCO4` (some centres undefined), the Potency in [2] was 0.0833 µM (active).
Consider `C[C@H]1[C@@H](OC(=O)CCC(=O)O)O[C@@H]2OC3(C)CC[C@H]4[C@H](C)CC[C@@H]1[C@@]24OO3`, for which the Potency in experiment [2] is 0.0662 µM (active).
With `O=C(O[C@@H]1Cc2c(O)cc(O)cc2O[C@@H]1c1cc(O)c(O)c(O)c1)c1cc(O)c(O)c(O)c1`, in experiment [3], the Potency was 12.6 µM (active).
Regarding `c1ccc2c(c1)ccc1ncccc12`, the Potency entry in [4] and in experiment [5] was “inactive” throughout.
Turning to `O=C1C(=O)c2ccccc2C(O)=C1C1CCC2(CC1)OOC1(O2)C2CC3CC(C2)CC1C3` (centres undefined), in experiment [6], the remaining parasite growth % (stronger effect = lower value) amounted to 0.339%. In addition, the activity, percent of control in experiment [7] was -0.0523%. This compound also came in with a remaining proliferation (% of control), lower = more inhibition in experiment [8] of 0.423%.
Consider `CC(=O)c1c(O)c(C)c(O)c2c1OC1=CC(=O)[C@H](C(C)=O)C(=O)[C@]12C`, for which the Potency in experiment [1] was 0.0126 µM (active).
For the compound `CC/C(=C(\c1ccc(O)cc1)c1ccc(OCCN(C)C)cc1)c1ccccc1`, the Potency result in experiment [9] was “inactive”. Further, in experiment [10], the Potency is 25.1 µM (active).
As for `C[C@@H]1[C@@H](CC(C[C@H]2O[C@@H]3O[C@]4(C)CC[C@@H]5[C@H](C)CC[C@@H]([C@H]2C)[C@@]35OO4)C(=O)NCc2ccc(F)cc2)O[C@@H]2O[C@]3(C)CC[C@H]4[C@H](C)CC[C@@H]1[C@@]24OO3` (some centres undefined), the remaining parasite growth % (stronger effect = lower value) in experiment [6] is -0.677%. In [7], the activity, percent of control was found to be 0.0214%. In addition, the remaining proliferation (% of control), lower = more inhibition in [8] is 0.676%.
`COc1cc(O)c2c(c1)/C=C/C[C@H](O)[C@H](O)C(=O)/C=C\C[C@H](C)OC2=O`: in experiment [11], the Potency was 2.44 µM (active).
`CC[C@@H](C(=O)[C@@H](C)[C@@H](O)[C@H](C)[C@@H]1O[C@@H]([C@@H](CC)C(=O)O)CC[C@@H]1C)[C@H]1O[C@]2(C=C[C@@H](O)[C@]3(CC[C@@](C)([C@H]4CC[C@](O)(CC)[C@H](C)O4)O3)O2)[C@H](C)C[C@@H]1C`: in experiment [2], the Potency is 0.235 µM (active).
Take `COc1cccc(N2C(=O)NC(=O)/C(=C\c3ccc([N+](=O)[O-])s3)C2=O)c1`: the Potency in experiment [12] was 8.49 µM (active); in experiment [13], 37.9 µM (active).

For the origin of these results see PubChem BioAssay (NCATS).
